From PubChem BioAssay (NCI) come the findings set out here.

This is part of a sample that, as a whole, favours compounds with a hit. Of some 79,000 tested, about 15% had one in any assay. A number with no mark means an inactive call. Active and inactive are the calls of the source. No stated cut-off is given here; in the data, active means growth inhibition above about 70%; inactive means the rest. Where a SMILES comes first, the peptide text is derived from it. [ ]: non-standard residue; d: D form. The star is where a group is joined. ξ: configuration not given here. dThr(3ξ) = CC(O)[C@@H](N)C(=O)O; dNMeL = CN[C@H](CC(C)C)C(=O)O; OBn = c1ccc(CO*)cc1; ξLac = CC(O)C(=O)O

Test [1] in a line: NCI Yeast Anticancer Drug Screen. Data for the rad50 strain (AID 155).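 Further: 0% = growth of vehicle-only cultures of the same strain.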 Conditions: S. cerevisiae rad50 strain growth inhibition; at 50.0 µM; hits give high values. An outline of the steps:
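Vehicle-treated cultures provide the reference for the growth inhibition reported for compound-exposed, repair-deficient yeast.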

A short description of test [2]: NCI Yeast Anticancer Drug Screen. Data for the mec2-1 strain (AID 157). Conditions: S. cerevisiae mec2-1 strain, at 50.0 µM, hits give high values. An outline of the steps: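 Vehicle-treated cultures served as reference for growth inhibition of compound-exposed mec2-1 yeast.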
The nature of test [3]: NCI Yeast Anticancer Drug Screen. Data for the sgs1 mgt1 strain (AID 161).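 Further: 0% = growth of cultures given vehicle only.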 Conditions: S. cerevisiae sgs1 mgt1 strain, at 50.0 µM, hits give high values. An outline of the steps: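 Test agents were incubated with a DNA-repair-mutant yeast strain. Growth was then read and compared against vehicle-treated controls.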
Test [4] is described as follows: NCI Yeast Anticancer Drug Screen. Data for the cln2 rad14 strain (AID 165).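 Further: 0% = growth equal to vehicle treated cultures.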 Conditions: S. cerevisiae cln2 rad14 strain, at 50.0 µM, hits give high values. An outline of the steps:
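Each compound was tested on cln2 rad14 yeast. Inhibition of growth was calculated against vehicle-exposed controls.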

Test [5] is described as follows: NCI Yeast Anticancer Drug Screen. Data for the bub3 strain (AID 167). Conditions: S. cerevisiae bub3 mutant strain, at 50.0 µM, hits give high values. An outline of the steps: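 Mutant yeast screening strain plus compound; vehicle-treated cultures serve as the 0% inhibition reference.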
Test [6] can be described thus: NCI Yeast Anticancer Drug Screen. Data for the mlh1 rad18 strain (AID 175). Conditions: S. cerevisiae mlh1 rad18 strain growth inhibition; at 50.0 µM; hits give high values. An outline of the steps: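 Vehicle-treated cultures served as the reference for growth inhibition in a yeast strain carrying DNA damage repair alterations exposed to each compound.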

In the case of `CC/C=C(\C)C1(CC)C(=O)NC(=O)N=C1N` (stereo unspecified), the growth inhibition is -1.35% in test [1]; 3.55% in test [2]; 5.9% in test [3]; 4.55% in test [4]; -2% in test [5]; -11.9% in test [6].
For `COc1ccc(CCNC(=O)CC(C)=O)cc1`, the growth inhibition in test [1] was -49.2%; in test [2], -40.5%; in test [3] it was -42.3%; in test [4], 11.4%; in test [6] it was -41.8%.
`CC1Cc2ccccc2C2=C3CC=CCC3C3C(=O)OC(=O)C3C21` (stereo unspecified): the growth inhibition in test [1] is 11.4%; in test [2] it was 8.05%; in test [3], 0.5%; in test [4], 2.3%; in test [6], 7.65%.
For the compound `CCC(O)(Cc1ccc(OC)cc1)c1ccc(OC)cc1` (stereo unspecified), the growth inhibition in test [1] is -33.1%; in test [2], -24.4%; in test [3], 14.8%; in test [4], 1.4%; in test [6], -11.8%.
Taken in the same sequence, the figures for `Cc1cccc(S(=O)(=O)c2ccccc2)c1` were 22.9%, 34.1%, -15.7%, 13.1% and 18.6%.
For the compound `O=C(NN1CCCCC1)NN1CCCCC1`, the growth inhibition in test [1] was 5.35%; in test [2], -2.5%; in test [3], 8.6%; in test [4] it was 20.1%; in test [6], 18.2%.
Take `O=C1CC2C3CC(Br)C4C3CC2C14` (stereo unspecified): the growth inhibition in test [1] was 4.95%; in test [2], -0.25%; in test [3], 1.75%; in test [4], 6.5%; in test [6], 4.75%.
On to `CN(Cc1ccc(Cl)cc1)C(=O)Nc1ccccc1Cl`, for which the growth inhibition in test [1] was 6.7%; in test [2], 14.7%; in test [3], 43.3%; in test [4], 7.35%; in test [6], 9.95%.
For the compound `CCC1C(C#N)(C#N)C1(C#N)C#N`, the growth inhibition is -4.7% in test [1]; 21.8% in test [2]; 7.45% in test [3]; 0.35% in test [4]; 12.2% in test [6].
In the case of `Cc1ccc(Sc2cccc3c2C(=O)c2c(Sc4ccc(C)cc4)cccc2C3=O)cc1`, the growth inhibition was -18.9% in test [1]; 9.05% in test [2]; -24.5% in test [3]; -12.4% in test [4]; -11.3% in test [6].
Regarding `CC(=O)Nc1ccccc1Cc1nc2ccccc2c(=O)[nH]1`, the growth inhibition in test [1] was 15.7%; in test [2] it was 12.6%; in test [3], 25.1%; in test [4], 7.9%; in test [6] it was 16.8%.
Take `Nc1cc(Cl)c2c(c1)C(=O)c1ccccc1-2`: the growth inhibition in test [1] was -2.45%; in test [2], 0.7%; in test [3] it was -3.95%; in test [4], -5.3%; in test [6] it was -5.4%.
Consider `O=C=Nc1ccc(Cc2ccc(N=C=O)cc2)cc1`, for which the growth inhibition was -13.7% in test [1]; 6.7% in test [2]; -7.45% in test [3]; -15.2% in test [4]; -36.5% in test [6].
Turning to `CCc1ccccc1NC(=S)NC1CCCCC1`, the growth inhibition was -2.7% in test [1]; -8.85% in test [2]; 0.05% in test [3]; -18.5% in test [4]; -5.6% in test [6].
With `CC1(Br)CC2OC3(Br)C=CC(C)(O)C2(CC1=O)C3(C)C` (stereo unspecified), the growth inhibition in test [1] is 27.2%; in test [2], 10.8%; in test [3], 13.4%; in test [4], 15.7%; in test [6] it was 25.9%.
For `COC(=O)[C@@H]1Cc2ccc(OC)c(c2)OCCC(=O)N1`, in that order: -37%, 0%, 21.7%, -2.95% and -12.2%.
On to `COC(=O)/C(=N/O)C(C(=O)OC)C(=O)C(=O)Nc1c(Cl)cc(C)cc1S(=O)(=O)O` (stereo unspecified), for which the growth inhibition in test [1] is 6.4%; in test [2], 4.35%; in test [3], -22.4%; in test [4] it was -14.1%; in test [6], 8.15%.
As to `NCCn1[nH]c(=O)c2ncccc2c1=O`, the growth inhibition in test [1] is -59%; in test [2], -27.6%; in test [3], -4.45%; in test [4], -49.1%; in test [6], -14.9%.
Take `O=C([O-])C[n+]1ccccc1/C=C/c1ccccc1`: the growth inhibition in test [1] was -19.2%; in test [2] it was 1.8%; in test [3] it was -23.1%; in test [4], -15.2%; in test [6] it was -23.9%.
As for `c1ccc([P+](Cc2ccc(C[P+](c3ccccc3)(c3ccccc3)c3ccccc3)cc2)(c2ccccc2)c2ccccc2)cc1`, the growth inhibition was 48.2% in test [1]; 35.6% in test [2]; 29.4% in test [3]; 40.5% in test [4]; 37.5% in test [6].
As for `O=[N+]([O-])c1ccccc1S(=O)(=O)N1CCCc2cc(Cl)ccc21`, the growth inhibition is -3% in test [1]; 4.15% in test [2]; 9.45% in test [3]; -12% in test [4]; 13.4% in test [6].
For `O=C(Nc1ccccc1F)Oc1ccc(Cl)cc1Cl`, in that order: 26.8%, 14.7%, 20.5%, 26.8% and 13.2%.
For `CCC1=NO[C@@H](C(=O)OCc2ccccc2)[C@H]1C`, in that order: -12.2%, 5.25%, -7.2%, -29.2% and -21.4%.
As for `c1cnn(C23C4C5C6C4C2C6C53)c1` (stereo unspecified), the growth inhibition in test [1] was -24.4%; in test [2], -26.6%; in test [3], -18.7%; in test [4], -20.5%; in test [6], -38.6%.
Take `CN1C/C(=C/c2ccc(N(C)C)cc2)C(=O)/C(=C/c2ccc(N(C)C)cc2)C1`: the growth inhibition in test [1] is -2.45%; in test [2] it was -6.9%; in test [3] it was -16.9%; in test [4] it was -5.3%; in test [6], -18.9%.
For `Cc1c([N+](=O)[O-])cc(C(C)(C)C)c(OC(=O)C(Cl)(Cl)Cl)c1[N+](=O)[O-]`, in that order: 58.3%, 72.5% (active), 73.9% (active), 78.8% (active) and 72.8% (active).
In the case of `C=C(CC[C@@H](C)[C@H]1CC[C@@]2(C)C3=C(CC[C@]12C)[C@@]1(C)CC[C@H](O)[C@@H](C)C1CC3)C(C)C` (stereo partly specified), the growth inhibition in test [1] is 10.4%; in test [2], 2.8%; in test [3], 45.2%; in test [4], 37.8%; in test [6], 71.5% (active).
For the compound `CC(=O)/C=C/C1=C(C)CCCC1(C)C` (tested in a mixture with another compound), the growth inhibition was 19.7% in test [1]; 1% in test [2]; 9.2% in test [3]; -3.25% in test [4]; 5.7% in test [6].
Taken in the same sequence, the figures for `O=S(=O)(O)CCCCBr` were 3.6%, -31.4%, 16.8%, -5% and 13.5%.
Turning to `CC(=O)OC(C)[C@@H](NC(=O)[C@@H](CC(C)C)N(C)C(=O)[C@@H]1CCCN1C(=O)C(C)O)C(=O)OCc1ccccc1` (stereo partly specified) (H-[ξLac]P[dNMeL][dThr(3ξ)](Ac)-OBn), the growth inhibition was 8.75% in test [1]; 24.4% in test [2]; -16.8% in test [3]; 8.2% in test [4]; -37.3% in test [6].
Take `CCC(C)N1C(=O)c2ccccc2C1=O` (stereo unspecified): the growth inhibition in test [1] was 33%; in test [2], -13.6%; in test [3] it was 17.1%; in test [4], -13.6%; in test [6], 27.1%.
As to `Cc1cccc(C)c1NC(=O)Nc1cccc(Cl)c1`, the growth inhibition was 6.3% in test [1]; 15.6% in test [2]; 7.7% in test [3]; -0.5% in test [4]; -0.8% in test [6].
For `CC(=O)Oc1ccc2c(c1)CCC1C2CCC2(C)CC(OC(C)=O)CC12` (stereo unspecified), in that order: 12.4%, -10.3%, -19.2%, 2.95% and -21.8%.
Turning to `NNC(=S)N/N=C\c1ccnc2ccccc12`, the growth inhibition in test [1] is 9.05%; in test [2] it was 2.85%; in test [3], 36.6%; in test [4], 28.7%; in test [6] it was 23.4%.
In the case of `Cc1ccc(S(=O)(=O)N(CCCc2c(Cl)nc(N)nc2Cc2ccccc2)c2ccccc2)cc1`, the growth inhibition in test [1] is -9.75%; in test [2] it was -16.5%; in test [3], -17.2%; in test [4] it was -73.8%; in test [6], -4.65%.
As for `Brc1ccc2noc(-c3ccccc3)c2c1`, the growth inhibition in test [1] is 29.4%; in test [2], 2.25%; in test [3] it was 31.6%; in test [4], -1.6%; in test [6], 16.9%.
